Viability and Her2 level data for 40 compounds are collected here from PubChem BioAssay.

Active and inactive are the calls of the source.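 The calls were made as follows: active = Her2 level under about 52% in both replicate screens, with viability over 70% of control (limit read from the data); inconclusive = Her2 under the limit in one screen only, or viability under 70%; inactive = Her2 level above the set limit.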

Chain of Receptor tyrosine-protein kinase erbB-2 (Homo sapiens) (P04626 whole entry, looked up): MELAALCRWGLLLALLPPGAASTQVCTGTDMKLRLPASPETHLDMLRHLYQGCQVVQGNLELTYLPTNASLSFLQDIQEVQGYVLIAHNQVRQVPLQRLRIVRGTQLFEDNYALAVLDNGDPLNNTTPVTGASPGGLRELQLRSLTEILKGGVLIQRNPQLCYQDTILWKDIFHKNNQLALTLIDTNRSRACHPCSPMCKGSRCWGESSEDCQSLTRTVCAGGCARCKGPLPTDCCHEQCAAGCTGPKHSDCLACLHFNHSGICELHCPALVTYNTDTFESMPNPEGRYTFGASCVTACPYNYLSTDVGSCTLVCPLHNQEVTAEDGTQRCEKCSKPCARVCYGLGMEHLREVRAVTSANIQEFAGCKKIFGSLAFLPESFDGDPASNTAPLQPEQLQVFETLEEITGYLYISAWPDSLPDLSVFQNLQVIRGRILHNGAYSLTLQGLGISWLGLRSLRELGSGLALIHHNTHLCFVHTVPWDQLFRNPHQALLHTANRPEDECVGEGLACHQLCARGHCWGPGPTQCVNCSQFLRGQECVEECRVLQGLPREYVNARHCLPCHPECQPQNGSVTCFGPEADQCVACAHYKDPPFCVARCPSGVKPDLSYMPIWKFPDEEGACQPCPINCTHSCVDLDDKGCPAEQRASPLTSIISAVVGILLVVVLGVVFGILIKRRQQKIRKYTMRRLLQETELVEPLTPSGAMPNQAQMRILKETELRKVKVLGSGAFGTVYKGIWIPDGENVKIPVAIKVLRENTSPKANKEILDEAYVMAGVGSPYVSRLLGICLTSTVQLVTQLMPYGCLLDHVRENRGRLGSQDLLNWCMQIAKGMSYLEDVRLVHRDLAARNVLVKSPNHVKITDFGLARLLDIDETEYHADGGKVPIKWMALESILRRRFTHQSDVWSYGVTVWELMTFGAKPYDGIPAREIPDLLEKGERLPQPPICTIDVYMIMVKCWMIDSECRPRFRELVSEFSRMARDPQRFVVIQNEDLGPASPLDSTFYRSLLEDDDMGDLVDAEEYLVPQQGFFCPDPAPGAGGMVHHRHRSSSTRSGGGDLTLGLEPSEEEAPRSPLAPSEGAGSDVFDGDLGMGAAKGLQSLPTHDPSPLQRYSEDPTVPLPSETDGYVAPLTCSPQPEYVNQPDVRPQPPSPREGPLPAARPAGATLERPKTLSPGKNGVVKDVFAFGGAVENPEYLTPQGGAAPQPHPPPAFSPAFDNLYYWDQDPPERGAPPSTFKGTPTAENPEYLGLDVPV

System in one assay: not listed separately
Kind of assay: Her2 expression decrease, cell viability multiplex – SKBR3 breast tumor cells, AlphaScreen, ATP viability, primary screen (AID 461).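 As to Her2 level: lower value means less Her2 protein in the cells.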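 As to Viability: percent of carrier control wells set as 100% viability.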 The conditions noted are these: SKBR3 Her2 protein level, 18-24 h, measured here: SKBR3 viability, ATP luminescence, at 10 µM. Background: In Alpha technology, singlet oxygen from a donor bead excites a nearby acceptor bead.
For `C=C(c1cccc2ccccc12)P(=O)(O)O`, the viability (as a rule, a read-out of living cells in per cent, often relative to untreated cells) came out at 116%.

In the case of `COc1cc(NC(=O)c2cc(CC(C)C)on2)c(OC)cc1Cl`, the viability stood at 92%.

On to `COc1ccccc1-n1c(SCC(N)=O)nnc1-c1ccccc1`, for which the viability is 126%.

In the case of `Cc1coc2cc3oc(=O)c4c(c3cc12)CCC4`, the viability came to 111%.

For `COc1ccc(NC(=O)CN2CCN(S(=O)(=O)c3ccc(Cl)cc3)CC2)cc1`, the viability amounted to 92%.

As to `COc1cc(-c2nc(S(=O)(=O)c3ccccc3)c(N3CCOCC3)o2)cc(OC)c1OC`, the viability was determined as 82.5%.

Turning to `CCC(C)(C)NC(=O)C(OC(=O)c1ccco1)c1ccccc1OC` (stereo not given), the viability turned out to be 99%.

As for `COc1ccc(-n2nnc3c(=O)n(C/C=C/c4ccccc4)cnc32)cc1`, the viability is 116%.

As to `Cc1ccc(S(=O)(=O)N2CCOCC2)cc1C(=O)Nc1ccccn1`, the viability stood at 87%.

Regarding `CCOc1ccccc1NC(=O)NC1CCN(CC(=O)Nc2ccc3c(c2)OCCO3)CC1`, the viability turned out to be 119%.

In the case of `O=C(CCNS(=O)(=O)c1ccc(Cl)cc1)NCc1ccccn1`, the viability is 97.5%.

As for `COCCNC(=O)CSc1nc(-c2ccc(OC)c(OC)c2)cc(C(F)(F)F)n1`, the viability was found to be 98.5%.

On to `CCOc1ccc2ccccc2c1/C=N/n1cncn1`, for which the viability was found to be 99.5%.

On to `CCOC(=O)C1CCCN(C(=O)c2cc(=O)c3ccccc3o2)C1` (stereo not given), for which the viability came to 94.5%.

Consider `COc1ccc(CN(C(=O)c2oc3ccccc3c2C)C2CCS(=O)(=O)C2)cc1` (stereo not given), for which the viability came to 86%.

For `COC(=O)CCc1c(C)c(C#N)c2nc3ccccc3n2c1N1CCCC1`, the viability was 100%.

Take `COC(=O)c1ccccc1NC(=O)c1noc2c1CCC2`: the viability came out at 93%.

As to `Cc1ccc(S(=O)(=O)NCC(=O)N(CC(=O)NC2CCCCC2)Cc2ccco2)cc1`, the viability was 135%.

In the case of `O=C(CNC1CCCCCC1)Nc1ccc(S(=O)(=O)NC2CC2)cc1`, the viability is 100%.

Consider `Cn1c2c(c(=O)n(C)c1=O)C(c1cccc(Br)c1)C1C(=O)c3ccccc3C1=N2` (stereo not given), for which the viability amounted to 103%.

On to `CC(C)Nc1ncnc2c1cnn2-c1ccccc1`, for which the viability was 95.5%.

Turning to `CN(C)/C=C(\C#N)c1nc2ccccc2[nH]1`, the viability is 85%.

Consider `Oc1ccc2[nH]cnc2c1CN1CCCCC1`, for which the viability was found to be 113%.

With `COc1ccc(S(=O)(=O)C(C#N)c2nc3ccccc3nc2N2CCCC(C)C2)cc1` (stereo not given), the viability worked out at 112%.

`Cc1ccc(S(=O)(=O)N(CC(=O)NCc2ccco2)Cc2ccccc2F)cc1`: the viability amounted to 92%.

On to `COc1ccc(C(=O)NCc2ccccc2OC)cc1`, for which the viability is 110%.

In the case of `CN(C)CCN1C(=O)c2oc3ccc(Cl)cc3c(=O)c2C1c1cccc(Br)c1` (stereo not given), the viability came out at 102%.

`CCOC(=O)Nc1ccc(OC)cc1S(=O)(=O)N1CCCCC1`: the viability was determined as 88.5%.

Consider `CCOC(=O)CSc1nnc([C@H](CC(C)C)NC(=O)OC(C)(C)C)o1`, for which the viability came out at 109%.

As to `O=C(CSc1nnc(-c2ccccc2)c(-c2ccccc2)n1)N1CCOCC1`, the viability amounted to 97%.

`CCOC(=O)C(C)Sc1nc2c(cnn2-c2ccc(C)cc2)c(=O)[nH]1` (stereo not given): the viability came out at 83%.

For `O=c1c2ccccc2nnn1CSc1nnc2sc3ccccc3n12`, the viability was found to be 95%.

With `COc1ncnc2c1N=C1CC(C)(C)CC(N)=C1S2`, the viability is 92.5%.

With `CCc1ccc(CNCc2cccnc2)cc1`, the viability stood at 91%.

Consider `O=C(NC1CCN(Cc2nnnn2CCc2ccccc2)CC1)c1ccccc1F`, for which the viability turned out to be 81.5%.

As to `COc1ccc(C(=O)N(CCCO)Cc2cc3c(C)ccc(C)c3[nH]c2=O)cc1OC`, the viability is 90.5%.

With `Nc1cc(-c2ccccc2)ccc1O`, the viability amounted to 100%.

Turning to `Cc1cc(NC(=O)COc2cccc3cccnc23)no1`, the viability is 93%.

As for `Cc1cc(Br)ccc1NC(=O)CNC(=O)CSc1n[nH]c(N)n1`, the viability was 110%.

As for `CC(=O)NCCOc1cccc(OCCNC(C)=O)c1`, the viability was determined as 94.5%.

Another assay has as its target Receptor tyrosine-protein kinase erbB-2 (Homo sapiens) (UniProt P04626). The description is as above. The note with it: 18-24 h, at 10 µM, stronger effect = lower value.
Regarding `C=C(c1cccc2ccccc12)P(=O)(O)O`, the Her2 level was 99.5% (inactive).

Consider `COc1cc(NC(=O)c2cc(CC(C)C)on2)c(OC)cc1Cl`, for which the Her2 level is 102% (inactive).

In the case of `COc1ccccc1-n1c(SCC(N)=O)nnc1-c1ccccc1`, the Her2 level was 97% (inactive).

On to `Cc1coc2cc3oc(=O)c4c(c3cc12)CCC4`, for which the Her2 level is 81.5% (inactive).

In the case of `COc1ccc(NC(=O)CN2CCN(S(=O)(=O)c3ccc(Cl)cc3)CC2)cc1`, the Her2 level is 76% (inactive).

As to `COc1cc(-c2nc(S(=O)(=O)c3ccccc3)c(N3CCOCC3)o2)cc(OC)c1OC`, the Her2 level was 86.5% (inactive).

As for `CCC(C)(C)NC(=O)C(OC(=O)c1ccco1)c1ccccc1OC` (stereo not given), the Her2 level was 93% (inactive).

As to `COc1ccc(-n2nnc3c(=O)n(C/C=C/c4ccccc4)cnc32)cc1`, the Her2 level was 100% (inactive).

Turning to `Cc1ccc(S(=O)(=O)N2CCOCC2)cc1C(=O)Nc1ccccn1`, the Her2 level is 83% (inactive).

On to `CCOc1ccccc1NC(=O)NC1CCN(CC(=O)Nc2ccc3c(c2)OCCO3)CC1`, for which the Her2 level is 97% (inactive).

In the case of `O=C(CCNS(=O)(=O)c1ccc(Cl)cc1)NCc1ccccn1`, the Her2 level was 75.5% (inactive).

As for `COCCNC(=O)CSc1nc(-c2ccc(OC)c(OC)c2)cc(C(F)(F)F)n1`, the Her2 level was 94% (inactive).

Take `CCOc1ccc2ccccc2c1/C=N/n1cncn1`: the Her2 level was 101% (inactive).

As for `CCOC(=O)C1CCCN(C(=O)c2cc(=O)c3ccccc3o2)C1` (stereo not given), the Her2 level is 87% (inactive).

On to `COc1ccc(CN(C(=O)c2oc3ccccc3c2C)C2CCS(=O)(=O)C2)cc1` (stereo not given), for which the Her2 level is 112% (inactive).

Turning to `COC(=O)CCc1c(C)c(C#N)c2nc3ccccc3n2c1N1CCCC1`, the Her2 level was 84% (inactive).

`COC(=O)c1ccccc1NC(=O)c1noc2c1CCC2`: the Her2 level was 83.5% (inactive).

Take `Cc1ccc(S(=O)(=O)NCC(=O)N(CC(=O)NC2CCCCC2)Cc2ccco2)cc1`: the Her2 level was 100% (inactive).

Turning to `O=C(CNC1CCCCCC1)Nc1ccc(S(=O)(=O)NC2CC2)cc1`, the Her2 level is 87% (inactive).

For `Cn1c2c(c(=O)n(C)c1=O)C(c1cccc(Br)c1)C1C(=O)c3ccccc3C1=N2` (stereo not given), the Her2 level was 97.5% (inactive).

`CC(C)Nc1ncnc2c1cnn2-c1ccccc1`: the Her2 level is 104% (inactive).

For `CN(C)/C=C(\C#N)c1nc2ccccc2[nH]1`, the Her2 level was 90% (inactive).

For `Oc1ccc2[nH]cnc2c1CN1CCCCC1`, the Her2 level is 110% (inactive).

For the compound `COc1ccc(S(=O)(=O)C(C#N)c2nc3ccccc3nc2N2CCCC(C)C2)cc1` (stereo not given), the Her2 level is 102% (inactive).

For `Cc1ccc(S(=O)(=O)N(CC(=O)NCc2ccco2)Cc2ccccc2F)cc1`, the Her2 level was 108% (inactive).

As to `COc1ccc(C(=O)NCc2ccccc2OC)cc1`, the Her2 level was 100% (inactive).

On to `CN(C)CCN1C(=O)c2oc3ccc(Cl)cc3c(=O)c2C1c1cccc(Br)c1` (stereo not given), for which the Her2 level was 72.5% (inactive).

In the case of `CCOC(=O)Nc1ccc(OC)cc1S(=O)(=O)N1CCCCC1`, the Her2 level was 93% (inactive).

Consider `CCOC(=O)CSc1nnc([C@H](CC(C)C)NC(=O)OC(C)(C)C)o1`, for which the Her2 level is 106% (inactive).

Take `O=C(CSc1nnc(-c2ccccc2)c(-c2ccccc2)n1)N1CCOCC1`: the Her2 level is 93% (inactive).

For `CCOC(=O)C(C)Sc1nc2c(cnn2-c2ccc(C)cc2)c(=O)[nH]1` (stereo not given), the Her2 level was 85.5% (inactive).

As for `O=c1c2ccccc2nnn1CSc1nnc2sc3ccccc3n12`, the Her2 level was 64% (inactive).

For `COc1ncnc2c1N=C1CC(C)(C)CC(N)=C1S2`, the Her2 level was 86% (inactive).

On to `CCc1ccc(CNCc2cccnc2)cc1`, for which the Her2 level is 100% (inactive).

Take `O=C(NC1CCN(Cc2nnnn2CCc2ccccc2)CC1)c1ccccc1F`: the Her2 level is 96% (inactive).

For `COc1ccc(C(=O)N(CCCO)Cc2cc3c(C)ccc(C)c3[nH]c2=O)cc1OC`, the Her2 level was 95% (inactive).

Take `Nc1cc(-c2ccccc2)ccc1O`: the Her2 level was 70.5% (inactive).

As to `Cc1cc(NC(=O)COc2cccc3cccnc23)no1`, the Her2 level was 75% (inactive).

As to `Cc1cc(Br)ccc1NC(=O)CNC(=O)CSc1n[nH]c(N)n1`, the Her2 level was 89.5% (inactive).

As to `CC(=O)NCCOc1cccc(OCCNC(C)=O)c1`, the Her2 level is 122% (inactive).
